# From PubChem BioAssay
# mIDH1 inhibitor: inhibitors of human mutant IDH1 R132H; O75874; IDH1-R132H enzyme, NADPH consumption, diaphorase/resazurin fluorescence; Potency, µM (series often up to 76.6 µM), hits mostly inhibitors; actives 0.093% (n = 390,000); also: nearly all actives have a fitted effect of over 65% in size
#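 IDH1-R132H (0.5 ug/mL) preincubated 30 min with compound, then NADPH (0.016 mM) and alpha-KG (2 mM) added; 80 min at RT, pH 7.5. Remaining NADPH coupled via diaphorase/resazurin to fluorescence (540/590 nm); concentration-response curves normalized to no-enzyme control.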
# Mito fusion act: inhibitors of mitochondrial division or activators of mitochondrial fusion. AID 485298. Potency, µM (titrated, usually from 46.1 µM), actives largely listed as activators. actives 0.23% (n = 320,000). S. cerevisiae fusion-defective mutant growth rescue, CellTiterGlo 48 h; also: nearly all actives have a fitted effect of over 45% in size
#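 S. cerevisiae fusion-defective temperature-sensitive mutants (e.g. fzo1-1, mgm1-5) grown 48 h at 37C in YPEG (ethanol/glycerol non-fermentable) medium with 23 nl compound per well; growth rescue read as CellTiterGlo luminescence.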
# Nrf2 block: blocks Nrf2 signaling | A549 ARE-Fluc reporter, luciferase luminescence, 18-24 h | Potency, µM (top dose mostly 46 µM), actives largely listed as inhibitors | actives 2.1% (n = 360,000) | AID 504444; also: nearly all actives have a fitted effect of over 60% in size
#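 Cells were seeded and rested 2 h, then exposed to compounds for 18-24 h. CellTiter-Fluor was read first as a viability measure. BugLite was added 15 min before the final luminescent read of ARE-luciferase activity in A549 cells.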
# A549 viability: counter-screen for Nrf2 inhibitors: cytotoxicity in A549 cells; Potency, µM (highest dose often 46 µM), most hits filed as inhibitors; actives 0.16% (n = 390,000); A549 ARE-Fluc cells, CellTiter-Fluor viability, 18-24 h
#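 A549 ARE-Fluc cells in 5% FBS OPTI-MEM, 5000 cells/well, rested 2 h then exposed to compounds in concentration-response for 18-24 h at 37 °C. Viability by CellTiter-Fluor fluorescence (Ex 405/Em 525) after 30 min; luciferase luminescence (BugLite, 15 min, RT) read afterwards.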
# TrxR1 substrate: substrates of rat thioredoxin reductase 1 | O89049 | purified TrxR1 substrate turnover, NADPH consumption readout | Potency, µM (titrated, usually from 114 µM) | actives 0.01% (n = 390,000); also: nearly all actives have a fitted effect of over 50% in size
#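 Rat TrxR1, dispensed at 90 nM, was prereduced with 400 uM NADPH (final) for 5 min at ~22 deg C, then incubated with compound 15 min before 400 uM selenite. A first-read NADPH fluorescence drop versus no-compound background flagged substrates.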
# rTrxR1 inhibitor: rat TrxR1 inhibition. recombinant rTrxR1, NADPH fluorescence consumption, selenite substrate. Potency, µM (highest dose often 114 µM), actives largely listed as inhibitors. actives 1% (n = 390,000); also: nearly all actives have a fitted effect of over 65% in size
#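 Rat TrxR1 (90 nM in the dispensed reagent) was pre-reduced with 400 uM NADPH for 5 min at room temperature, then incubated with compound for 15 min. After 400 uM selenite was added, NADPH fluorescence (Ex 340/Em 450 nm) was followed for 8 min.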
# IDH1 autofl: autofluorescence interference, mutant IDH1 hit counter-screen | shares compounds with mIDH1 inhibitor | Resorufin detection reagent fluorescence interference, cell-free | inhibition of signal, % at 51.2 µM | 750 tested, under 10 active
# IDH1 WT: wild-type IDH1 (human) inhibition counterscreen | WT IDH1 enzyme, NADPH diaphorase/resazurin fluorescence | actives 9% (n = 750) | Potency, µM (titrated, usually from 115 µM), most hits filed as inhibitors | shares compounds with mIDH1 inhibitor | AID 623995; also: nearly all actives have a fitted effect of over 55% in size
# Target sequence (O75874 whole entry, looked up): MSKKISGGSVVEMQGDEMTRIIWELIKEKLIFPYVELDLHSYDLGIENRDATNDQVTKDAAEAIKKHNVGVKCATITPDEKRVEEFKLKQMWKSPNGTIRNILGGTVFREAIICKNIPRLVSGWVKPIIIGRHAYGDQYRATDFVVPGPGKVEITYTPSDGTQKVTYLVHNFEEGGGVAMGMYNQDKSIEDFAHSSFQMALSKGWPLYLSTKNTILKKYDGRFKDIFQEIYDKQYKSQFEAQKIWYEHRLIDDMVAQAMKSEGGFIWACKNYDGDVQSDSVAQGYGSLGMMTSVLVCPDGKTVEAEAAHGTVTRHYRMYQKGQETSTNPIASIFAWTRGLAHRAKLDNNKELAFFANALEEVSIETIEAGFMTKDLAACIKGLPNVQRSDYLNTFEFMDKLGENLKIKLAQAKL
# IDH1 R132H conf: inhibits human mutant IDH1 enzyme in cherrypick confirmation | AID 624002 | actives 83% (n = 750) | shares compounds with mIDH1 inhibitor | Potency, µM (doses to about 76.6 µM), usual class: inhibitors | IDH1 R132H enzyme, NADPH diaphorase/resazurin fluorescence; also: nearly all actives have a fitted effect of over 50% in size
# A number is an active result; 0 = inactive; ? = inconclusive; - = no result shown; [ ] = remark or other dose. Compounds with a hit are over-represented: about 3.1% of the library has one in this group of screens. Calls follow the shape of the dose curve; as a rule, active = well fitted curve in the direction sought with a large enough effect; inconclusive = small, poorly fitted or top-dose-only effect, or another doubt; inactive = no such curve, though single readings can be large; an effect the other way counts as inactive or inconclusive.
SMILES,mIDH1 inhibitor,Mito fusion act,Nrf2 block,A549 viability,TrxR1 substrate,rTrxR1 inhibitor,IDH1 autofl,IDH1 WT,IDH1 R132H conf
CC1CCCCC1NC(=O)c1cn(C)c2ccc(S(=O)(=O)N3CCCC3)cc2c1=O (stereo unspecified),?,0,0,0,0,0,0,0,22µM
Cc1cc(NC(=O)CCC(=O)N(c2ccccc2)C(C(=O)NC2CCCC2)c2ccccc2C)no1 (stereo unspecified),36.9µM,0,0,0,0,0,0,0,12.6µM
Cc1cccc(-c2nc3scc(CCNS(=O)(=O)c4ccc(F)cc4C)n3n2)c1,0,-,-,0,0,0,-,-,-
Cc1ccc(NC(=O)CC(=O)Nc2ccc(C)c(C)c2)cc1C,0,0,0,0,0,0,-,-,-
O=C(CSc1nnc2scc(-c3ccccc3)n12)Nc1nsc(-c2ccc(Cl)cc2)n1,0,-,?,0,0,0,-,-,-
COc1cc2cnc(-c3ccsc3)c(-c3ccc(F)cc3)c2cc1OC,?,0,0,0,0,0,0,0,25.1µM
Clc1ccc(-c2csc3ncnc(Sc4nnnn4C4CC4)c23)cc1,-,-,-,-,0[0.0914 µM],0,-,-,-
COc1ccc(OC)c(NC(=O)CCCc2nnc3n(C(C)C)c(=O)c4sccc4n23)c1,0,-,0,0,0,0,-,-,-
CCn1c(CN2CCCCC2)nc2cc(NC(=O)COc3ccc([N+](=O)[O-])cc3)ccc21,0,-,?,0,0,0,-,-,-
Cn1cc(S(=O)(=O)c2ccccc2)c(=O)c2cc(F)c(N3CCCCCC3)cc21,39.8µM,-,?,0,0,0,0,0,14.1µM
